Sampled rows, rich in hits. Any-hit rate of the full collection: about 0.83%.
NCOA3 inh – inhibits human SRC3 coactivator; Q9Y6Q9; HEK293 GAL4-SRC3 luciferase reporter, luminescence; inhibition, % at 3.6 µM; hit rate 0.17% among 360,000; AID 588352;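 active means inhibition above a per-campaign cutoff, the mean of all compounds plus 3 SD, cut at about 60% in these data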;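 further: higher means less SRC3-driven luciferase light from the GAL4 reporter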
NCOA1 inh – human NCOA1 inhibition; AID 588354; inhibition, % at 3.6 µM; hit rate 0.12% among 360,000; Q15788; HEK293 GAL4-SRC1 luciferase reporter, luminescence;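 active means inhibition above the campaign mean plus 3 SD, with each screening campaign given its own cutoff, cut at about 60% in these data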
Gli-Sufu block – antagonists of Gli-Sufu signaling; hit rate 0.74% among 340,000; AID 588413; Sufu-KO-LIGHT fibroblasts, Gli luciferase reporter luminescence; inhibition, % at 5 µM;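 active means inhibition above about 55%, limit read from the data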
NCOA2 inhibitor – human SRC2 (NCOA2) inhibition. Q15596. HEK293 GAL4-SRC2 luciferase reporter, luminescence. inhibition, % at 9 µM. hit rate 0.17% among 370,000;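 active means inhibition above the mean inhibition of all tested compounds plus 3 SD, set per campaign, cut at about 52% in these data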
LRH-1 inv ag – inverse agonists of human LRH-1 (NR5A2) | hit rate 0.13% among 360,000 | HEK293T StAR-luciferase reporter, LRH-1 transfected, 24 h | O00482 | inhibition, % at 3.6 µM;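 active means inhibition above the mean inhibition of all tested compounds plus 3 SD, cut at about 73% in these data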
Gli antag conf – confirmation of Gli-SUFU pathway antagonists; shares compounds with Gli-Sufu block; Sufu-KO-LIGHT cells, Gli luciferase reporter, luminescence; inhibition, % at 5 µM; hit rate 40% among 2,500; AID 602428;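 active means mean inhibition at 5 µM reaching about 45%, limit read from the data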
Gli cytotox – counter-screen for Gli-SUFU antagonists: cytotoxicity | shares compounds with Gli-Sufu block | Sufu-KO-LIGHT cells cytotoxicity, ATP luminescence | cytotoxicity, % at 5 µM | hit rate 32% among 2,500 | AID 651994;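 active means mean cytotoxicity at 5 µM above about 25%, limit read from the data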;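 further: cells exposed to compound overnight for roughly 16 to 18 hours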
Wnt3a counter – inhibits Wnt3a reporter, counter-screen for Gli-SUFU antagonists | shares compounds with Gli-Sufu block | Wnt-LIGHT cells, Wnt3a-driven luciferase reporter, luminescence | inhibition, % at 6.25 µM | hit rate 20% among 2,500 | AID 651995;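 active means mean inhibition above about 25%, limit read from the data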
Hits are given with their value.

`Cc1ccc(-n2c(C)cc(C3=NNC(=NC4CC4)SC3)c2C)cc1C` gave NCOA3 inh inactive, NCOA1 inh inactive, Gli-Sufu block 59.9, NCOA2 inhibitor inactive, LRH-1 inv ag inactive, Gli antag conf 66.9, Gli cytotox 29.5 and Wnt3a counter 70.6.
`Cc1c(C)n(Cc2ccc(-c3ccccc3C(=O)O)cc2)c2ccc(C(=O)N[C@@H](C)c3ccc([N+](=O)[O-])cc3)cc12` gave NCOA2 inhibitor inactive.
Screening O=C(C1CCN(c2ncnc3c2sc2cccc(F)c23)CC1)N1CCN(Cc2ccc(F)cc2)CC1 returned NCOA2 inhibitor inactive.
CCOC(=O)c1[nH]c2ccccc2c1NC(=O)CC(C)C was read as NCOA3 inh inactive, NCOA1 inh inactive, Gli-Sufu block inactive, NCOA2 inhibitor inactive, LRH-1 inv ag inactive, Gli antag conf inactive, Gli cytotox inactive and Wnt3a counter inactive.
O=C(COc1ccc2ccccc2c1)NNC(=O)Cc1ccccc1 was read as NCOA3 inh inactive, NCOA1 inh inactive, Gli-Sufu block inactive, NCOA2 inhibitor inactive and LRH-1 inv ag inactive.
Screening CC(C)N(CCCNC(=O)c1nn(C)c2c1CS(=O)(=O)c1ccccc1-2)Cc1ccccc1 returned NCOA3 inh inactive, NCOA1 inh inactive, Gli-Sufu block 61, NCOA2 inhibitor inactive, LRH-1 inv ag inactive, Gli antag conf inactive, Gli cytotox inactive and Wnt3a counter inactive.
For O=C(Nc1nc(-c2cc3ccccc3o2)cs1)c1ccc(S(=O)(=O)N2CCCC2)cc1 the results were NCOA3 inh inactive, NCOA1 inh inactive, Gli-Sufu block inactive, NCOA2 inhibitor inactive, LRH-1 inv ag inactive, Gli antag conf 59, Gli cytotox 30 and Wnt3a counter inactive.
Screening CN(Cc1nc2ccccc2c(=O)[nH]1)Cc1nc2ccsc2c(=O)[nH]1 returned NCOA3 inh inactive, NCOA1 inh inactive, Gli-Sufu block 62.5, NCOA2 inhibitor inactive, LRH-1 inv ag inactive, Gli antag conf inactive, Gli cytotox inactive and Wnt3a counter 39.1.
`CC(=O)NC(c1ccc(C)cc1)c1cc(Cl)c2cccnc2c1O` (stereo not drawn) gave NCOA3 inh inactive, NCOA1 inh inactive, Gli-Sufu block inactive, NCOA2 inhibitor inactive and LRH-1 inv ag inactive.
`c1ccc2c(c1)OCC(CNc1ncnc3sccc13)O2` (stereo not drawn) gave NCOA3 inh inactive, NCOA1 inh inactive, Gli-Sufu block 75.7, NCOA2 inhibitor inactive, LRH-1 inv ag inactive, Gli antag conf 74.5, Gli cytotox inactive and Wnt3a counter inactive.
O=C(OCCOc1cccc(Cl)c1)c1cc(S(=O)(=O)N2CCCCC2)ccc1N1CCOCC1 was read as NCOA3 inh inactive, NCOA1 inh inactive, Gli-Sufu block 64, NCOA2 inhibitor inactive, LRH-1 inv ag inactive, Gli antag conf 66, Gli cytotox 36 and Wnt3a counter inactive.
For COc1ccc(F)cc1CSc1nnnn1-c1ccc(O)cc1 the results were NCOA3 inh inactive, NCOA1 inh inactive, Gli-Sufu block inactive, NCOA2 inhibitor inactive and LRH-1 inv ag inactive.
`CCCCOc1ccc(N2C(N)=NC(N)=NC23CCCCC3)cc1` gave NCOA3 inh inactive, NCOA1 inh inactive, Gli-Sufu block 59, NCOA2 inhibitor inactive, LRH-1 inv ag inactive, Gli antag conf 48, Gli cytotox inactive and Wnt3a counter inactive.
Screening Cc1cccc(-c2cccc3c4c([nH]c23)[C@@H]2C[C@H](N(C)C(=O)Nc3ccccc3)[C@H]([C@H](C)O)C(=O)N2CC4)c1 returned NCOA2 inhibitor inactive.
Cc1ccc(-n2c(=O)[nH]c3ncccc3c2=O)cc1 was read as NCOA3 inh inactive, NCOA1 inh inactive, Gli-Sufu block inactive, NCOA2 inhibitor inactive and LRH-1 inv ag inactive.
For Cc1ccc(CNC(=O)C23CN(Cc4ccccc4)CC2C(c2ccc([N+](=O)[O-])cc2)=NO3)o1 (stereo not drawn) the results were NCOA3 inh inactive, NCOA1 inh inactive, Gli-Sufu block 98, NCOA2 inhibitor inactive, LRH-1 inv ag inactive, Gli antag conf inactive, Gli cytotox inactive and Wnt3a counter inactive.
For Cc1cc(C[n+]2cc(Cl)ccc2N)c2ncccc2c1 the results were NCOA3 inh inactive, NCOA1 inh inactive, Gli-Sufu block inactive, NCOA2 inhibitor inactive and LRH-1 inv ag inactive.
Screening CC(Sc1nc2ccccc2c(=O)n1C)C(=O)NC1CCCCC1C (stereo not drawn) returned NCOA3 inh inactive, NCOA1 inh inactive, Gli-Sufu block 59.2, LRH-1 inv ag inactive, Gli antag conf 55.1, Gli cytotox inactive and Wnt3a counter inactive.
COc1cc2c(cc1OC)C(C(=O)Nc1ccccc1N1CCN(C)CC1)C1c3ccccc3CCN1C2=O (stereo not drawn) was read as NCOA3 inh inactive, NCOA1 inh inactive, Gli-Sufu block 56.3, NCOA2 inhibitor inactive, LRH-1 inv ag inactive, Gli antag conf inactive, Gli cytotox inactive and Wnt3a counter inactive.
CC(OC(=O)c1cccc(-n2cnnn2)c1)C(=O)Nc1ccc(F)cc1 (stereo not drawn) was read as NCOA3 inh inactive, NCOA1 inh inactive, Gli-Sufu block inactive, NCOA2 inhibitor inactive, LRH-1 inv ag inactive, Gli antag conf inactive, Gli cytotox inactive and Wnt3a counter inactive.
COC(=O)C1CN(Cc2cn(Cc3ccc(C)cc3)nn2)CCS(=O)(=O)N1Cc1ccc(Cl)cc1 (stereo not drawn) was read as NCOA2 inhibitor inactive.
`Cc1ccc(C(C)C)c(OCc2ccc(C(=O)N/N=C/c3ccc(C(=O)O)cc3)cc2)c1` gave NCOA3 inh inactive, NCOA1 inh inactive, Gli-Sufu block inactive, NCOA2 inhibitor inactive and LRH-1 inv ag inactive.
For Cn1c(=O)c2c(nc(SCC(=O)NCc3ccc4c(c3)OCO4)n2Cc2ccc(Cl)cc2)n(C)c1=O the results were NCOA3 inh inactive, NCOA1 inh inactive, Gli-Sufu block 62, NCOA2 inhibitor inactive, LRH-1 inv ag inactive, Gli antag conf inactive, Gli cytotox inactive and Wnt3a counter inactive.
`FC(F)(F)c1cnc(Sc2nnc(-c3cccs3)n2CC2CCCO2)c(Cl)c1` (stereo not drawn) gave NCOA3 inh inactive, NCOA1 inh inactive, Gli-Sufu block inactive, NCOA2 inhibitor inactive, LRH-1 inv ag inactive, Gli antag conf inactive, Gli cytotox inactive and Wnt3a counter inactive.
CCOC(=O)c1sc(=S)n(-c2ccccc2Cl)c1SC was read as NCOA3 inh inactive, NCOA1 inh inactive, Gli-Sufu block inactive, NCOA2 inhibitor inactive, LRH-1 inv ag inactive, Gli antag conf inactive, Gli cytotox inactive and Wnt3a counter inactive.
For Cc1ccc(Nc2nc(N)nc(CCl)n2)cc1 the results were NCOA3 inh inactive, NCOA1 inh inactive, Gli-Sufu block inactive, NCOA2 inhibitor inactive and LRH-1 inv ag inactive.
For O=C(Oc1ccccc1N1C(=O)C2CC=CCC2C1=O)c1ccc(Br)cc1 (stereo not drawn) the results were NCOA3 inh inactive, NCOA1 inh inactive, Gli-Sufu block inactive, NCOA2 inhibitor inactive, LRH-1 inv ag inactive, Gli antag conf inactive, Gli cytotox inactive and Wnt3a counter inactive.
CCOc1ccc(-c2[nH]ncc2-c2ccccc2)c(O)c1 was read as NCOA3 inh inactive, NCOA1 inh inactive, Gli-Sufu block 55, NCOA2 inhibitor inactive, LRH-1 inv ag inactive, Gli antag conf inactive, Gli cytotox inactive and Wnt3a counter inactive.
CCCn1c(O)c(N=NC(=O)CNC(=O)c2cccnc2)c2ccccc21 was read as NCOA3 inh inactive, NCOA1 inh inactive, Gli-Sufu block inactive, NCOA2 inhibitor inactive and LRH-1 inv ag inactive.
